{
  "source": "PubChem BioAssay (Tox21)",
  "note": "Where “and” joins values, the source holds several entries; their conditions need not be identical. Equal entries are not always repeated. Results filed as inconclusive are left out. Where a call stands in place of a potency, no number is given. A number with no mark means an inactive call. Calls of active or inactive are those of the source. The call rests on the fitted dose curve; in most records, active means well fitted cell-killing curve with a large enough effect in the repeat runs; inconclusive means weak or mixed curves, or effect the other way; inactive means flat fitted curve, though single readings scatter. Potency means the concentration at half of the fitted maximal effect.",
  "data": [
    {"experiment": "cAMP Responsive Elements (CRE) small molecule antagonists, cell-based qHTS assay: qHTS cell viability counter screen (AID 2060913); further: nearly all actives have a fitted effect of over 40% in size", "settings": "CRE-bla HEK293T viability, CellTiter-Glo luminescence, 5 h; series mostly up to 92.4 µM", "summary_of_the_method": "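CRE-bla HEK293T cells were seeded in assay medium with 10% dialyzed FBS, incubated 18 hrs at 37 C, then exposed to compounds plus 0.25 uM final NKH477 for 3 hrs. Viability was read by CellTiter-Glo luminescence after 30 min, in the same wells.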", "values": [
      {"smiles": "CCC(CO)(CO)COCC(CC)(CO)CO", "Potency": "inactive"},
      {"smiles": "CCCCCCCCC1CO1", "note": "(stereo not given)", "Potency": "inactive"},
      {"smiles": "CN(C)CCc1c[nH]c2ccc(C[C@H]3COC(=O)N3)cc12", "Potency": "inactive"},
      {"smiles": "CCC(C)(CCCC(C)C)OC(C)=O", "note": "(stereo not given)", "Potency": "inactive"},
      {"smiles": "CC(C)NCC(O)COc1ccc(COCCOC(C)C)cc1", "note": "(stereo not given)", "Potency": "inactive"},
      {"smiles": "O=C(O)CCC(=O)c1ccc(-c2ccccc2)cc1", "Potency": "inactive"},
      {"smiles": "OCCc1ccncc1", "Potency": "inactive"},
      {"smiles": "C[C@H](CCC(=O)O)[C@H]1CC[C@H]2[C@@H]3[C@H](O)C[C@@H]4C[C@H](O)CC[C@]4(C)[C@H]3C[C@H](O)[C@]12C", "Potency": "inactive"},
      {"smiles": "COC(=O)CCS", "Potency": "inactive"},
      {"smiles": "CCC(=O)CC", "Potency": "inactive"},
      {"smiles": "CCOc1ccc2nc3cc(N)ccc3c(N)c2c1", "Potency": "inactive"},
      {"smiles": "NC(Cc1ccc(F)cc1)C(=O)O", "note": "(stereo not given)", "viability change, negative = cytotoxic": "19.3% [at 8.39 µM]"},
      {"smiles": "CC(C)CCCCCCc1ccc(O)cc1", "Potency": "55.4 µM (active) and 27.3 µM (active)"},
      {"smiles": "COCCCOc1cc(C[C@@H](C[C@H](N)[C@@H](O)C[C@H](C(=O)NCC(C)(C)C(N)=O)C(C)C)C(C)C)ccc1OC", "Potency": "inactive"},
      {"smiles": "CC(C)CNCC(C)C", "Potency": "inactive"},
      {"smiles": "CCCCNc1cc(C(=O)O)cc(S(N)(=O)=O)c1Oc1ccccc1", "Potency": "inactive"},
      {"smiles": "C=CCc1ccc(O)c(OC)c1", "Potency": "inactive"},
      {"smiles": "CCCCCCCCCCCC(=O)OCC(O)CO", "note": "(stereo not given)", "Potency": "inactive"},
      {"smiles": "Cc1cccc2sc(N)nc12", "Potency": "inactive"},
      {"smiles": "CC(C)NCC(O)c1ccc(O)c(O)c1", "note": "(stereo not given)", "Potency": "inactive"},
      {"smiles": "Oc1cccc2[nH]ccc12", "Potency": "inactive"},
      {"smiles": "COc1cc(C(C)C)c2c(c1)S(=O)(=O)N(COc1cc(=O)n3cccc(OCCN4CCCCC4)c3n1)C2=O", "viability change, negative = cytotoxic": "-2.74% [at 18.9 µM]"},
      {"smiles": "Cc1ccccc1S", "Potency": "inactive"},
      {"smiles": "CO[C@@H]1[C@H](OC(=O)/C=C/C=C/C=C/C=C/C(=O)O)CC[C@]2(CO2)[C@H]1[C@@]1(C)O[C@@H]1CC=C(C)C", "Potency": "inactive"},
      {"smiles": "CC[C@@H](N)CO", "Potency": "inactive"},
      {"smiles": "CC(C)CCCC(C)N", "note": "(stereo not given)", "Potency": "inactive"},
      {"smiles": "CCCCOC(=O)[C@@H](C)Oc1ccc(Oc2ccc(C(F)(F)F)cn2)cc1", "Potency": "inactive"},
      {"smiles": "CC(C)[C@H]1CC[C@H](C)C[C@@H]1O", "Potency": "inactive"},
      {"smiles": "COc1nc(C)nc(N)n1", "Potency": "inactive"},
      {"smiles": "CCCc1ccc(N)cc1", "Potency": "inactive"},
      {"smiles": "CCn1cc(C(=O)O)c(=O)c2cc3c(cc21)OCO3", "Potency": "inactive"},
      {"smiles": "CC(C)[C@@H]1CC[C@@H](C)C[C@H]1O", "Potency": "inactive"},
      {"smiles": "BrC1CCC(Br)C(Br)CCC(Br)C(Br)CCC1Br", "note": "(stereo not given)", "Potency": "inactive"},
      {"smiles": "C/C=C/C=C/COC(=O)C(C)C", "Potency": "inactive"},
      {"smiles": "NC(=O)c1ncn([C@@H]2O[C@H](CO)[C@@H](O)[C@H]2O)c1O", "Potency": "inactive"},
      {"smiles": "C=C(C)CS(=O)(=O)O", "Potency": "inactive"},
      {"smiles": "CCN[C@@H]1C[C@H](N)[C@@H](OC2OC(CN)=CCC2N)[C@H](O)[C@H]1O[C@H]1OC[C@](C)(O)[C@H](NC)[C@H]1O", "note": "(stereo not given in full)", "viability change, negative = cytotoxic": "1.22% [at 0.349 µM]"},
      {"smiles": "CCOC(=O)COc1ccc2c(C)c(CCN(CC)CC)c(=O)oc2c1Cl", "Potency": "inactive"},
      {"smiles": "C[C@]12CCC(=O)C=C1CC[C@@H]1[C@@H]2C(=O)C[C@@]2(C)[C@H]1CC[C@]2(O)C(=O)CO", "Potency": "inactive"},
      {"smiles": "NC(=O)Nc1ccccc1", "Potency": "inactive"}
    ]},
    {"experiment": "cAMP Responsive Elements (CRE) small molecule agonists, cell-based qHTS assay: qHTS cell viability counter screen (AID 2060914); further: nearly all actives have a fitted effect of over 50% in size", "settings": "CRE-bla HEK293T viability, CellTiter-Glo luminescence, 5 h; series mostly up to 92.4 µM", "summary_of_the_method": "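HEK 293T CRE-bla; DMEM + 10% dialyzed FBS, 25 mM HEPES; 18 h pre-incubation; compound 3 h, 37 °C/5% CO2; CellTiter-Glo added after reporter read; luminescence after 30 min RT.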", "values": [
      {"smiles": "CCC(CO)(CO)COCC(CC)(CO)CO", "Potency": "inactive"},
      {"smiles": "CCCCCCCCC1CO1", "note": "(stereo not given)", "Potency": "inactive"},
      {"smiles": "CN(C)CCc1c[nH]c2ccc(C[C@H]3COC(=O)N3)cc12", "Potency": "inactive"},
      {"smiles": "CCC(C)(CCCC(C)C)OC(C)=O", "note": "(stereo not given)", "Potency": "inactive"},
      {"smiles": "CC(C)NCC(O)COc1ccc(COCCOC(C)C)cc1", "note": "(stereo not given)", "Potency": "inactive"},
      {"smiles": "O=C(O)CCC(=O)c1ccc(-c2ccccc2)cc1", "Potency": "inactive"},
      {"smiles": "OCCc1ccncc1", "Potency": "inactive"},
      {"smiles": "C[C@H](CCC(=O)O)[C@H]1CC[C@H]2[C@@H]3[C@H](O)C[C@@H]4C[C@H](O)CC[C@]4(C)[C@H]3C[C@H](O)[C@]12C", "Potency": "inactive"},
      {"smiles": "COC(=O)CCS", "Potency": "inactive"},
      {"smiles": "CCC(=O)CC", "Potency": "inactive"},
      {"smiles": "CCOc1ccc2nc3cc(N)ccc3c(N)c2c1", "Potency": "inactive"},
      {"smiles": "NC(Cc1ccc(F)cc1)C(=O)O", "note": "(stereo not given)", "activity change, negative = cytotoxicity": "0.316% [at 8.39 µM]"},
      {"smiles": "CC(C)CCCCCCc1ccc(O)cc1", "Potency": "55.4 µM (active) and 30.6 µM (active)"},
      {"smiles": "COCCCOc1cc(C[C@@H](C[C@H](N)[C@@H](O)C[C@H](C(=O)NCC(C)(C)C(N)=O)C(C)C)C(C)C)ccc1OC", "Potency": "inactive"},
      {"smiles": "CC(C)CNCC(C)C", "Potency": "inactive"},
      {"smiles": "CCCCNc1cc(C(=O)O)cc(S(N)(=O)=O)c1Oc1ccccc1", "Potency": "inactive"},
      {"smiles": "C=CCc1ccc(O)c(OC)c1", "Potency": "inactive"},
      {"smiles": "CCCCCCCCCCCC(=O)OCC(O)CO", "note": "(stereo not given)", "Potency": "inactive"},
      {"smiles": "Cc1cccc2sc(N)nc12", "Potency": "inactive"},
      {"smiles": "CC(C)NCC(O)c1ccc(O)c(O)c1", "note": "(stereo not given)", "Potency": "inactive"},
      {"smiles": "Oc1cccc2[nH]ccc12", "Potency": "inactive"},
      {"smiles": "COc1cc(C(C)C)c2c(c1)S(=O)(=O)N(COc1cc(=O)n3cccc(OCCN4CCCCC4)c3n1)C2=O", "activity change, negative = cytotoxicity": "4.87% [at 18.9 µM]"},
      {"smiles": "Cc1ccccc1S", "Potency": "inactive"},
      {"smiles": "CO[C@@H]1[C@H](OC(=O)/C=C/C=C/C=C/C=C/C(=O)O)CC[C@]2(CO2)[C@H]1[C@@]1(C)O[C@@H]1CC=C(C)C", "Potency": "inactive"},
      {"smiles": "CC[C@@H](N)CO", "Potency": "inactive"},
      {"smiles": "CC(C)CCCC(C)N", "note": "(stereo not given)", "Potency": "inactive"},
      {"smiles": "CCCCOC(=O)[C@@H](C)Oc1ccc(Oc2ccc(C(F)(F)F)cn2)cc1", "Potency": "inactive"},
      {"smiles": "CC(C)[C@H]1CC[C@H](C)C[C@@H]1O", "Potency": "inactive"},
      {"smiles": "COc1nc(C)nc(N)n1", "Potency": "inactive"},
      {"smiles": "CCCc1ccc(N)cc1", "Potency": "inactive"},
      {"smiles": "CCn1cc(C(=O)O)c(=O)c2cc3c(cc21)OCO3", "Potency": "inactive"},
      {"smiles": "CC(C)[C@@H]1CC[C@@H](C)C[C@H]1O", "Potency": "inactive"},
      {"smiles": "BrC1CCC(Br)C(Br)CCC(Br)C(Br)CCC1Br", "note": "(stereo not given)", "Potency": "inactive"},
      {"smiles": "C/C=C/C=C/COC(=O)C(C)C", "Potency": "inactive"},
      {"smiles": "NC(=O)c1ncn([C@@H]2O[C@H](CO)[C@@H](O)[C@H]2O)c1O", "Potency": "inactive"},
      {"smiles": "C=C(C)CS(=O)(=O)O", "Potency": "inactive"},
      {"smiles": "CCN[C@@H]1C[C@H](N)[C@@H](OC2OC(CN)=CCC2N)[C@H](O)[C@H]1O[C@H]1OC[C@](C)(O)[C@H](NC)[C@H]1O", "note": "(stereo not given in full)", "activity change, negative = cytotoxicity": "3.46% [at 0.349 µM]"},
      {"smiles": "CCOC(=O)COc1ccc2c(C)c(CCN(CC)CC)c(=O)oc2c1Cl", "Potency": "inactive"},
      {"smiles": "C[C@]12CCC(=O)C=C1CC[C@@H]1[C@@H]2C(=O)C[C@@]2(C)[C@H]1CC[C@]2(O)C(=O)CO", "Potency": "inactive"},
      {"smiles": "NC(=O)Nc1ccccc1", "Potency": "inactive"}
    ]}
  ]
}
